A short description of assay [1]: Caspase-3/7 induction in HepG2 cells by small molecules, qHTS assay (AID 1346978). Further: nearly all actives have a fitted effect of over 15% in size. Further: potency means the concentration at half of the fitted maximal effect. The method in brief: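 Wild-type HepG2 cells (2,000/well) were settled 5 h at 37 C, 5% CO2, then exposed to compounds in DMSO for 17 h. Caspase-3/7 activity was read by luminescence 30 min after adding Caspase-Glo 3/7 reagent at room temperature.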
For orientation: Quantitative high-throughput screening tests each substance at several concentrations.

The nature of assay [2]: Caspase-3/7 induction in CHO-K1 cells by small molecules, qHTS assay (AID 1346980). Further: nearly all actives have a fitted effect of over 15% in size. The method in brief: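 Wild-type cells were seeded at 1,500 per well and settled 5 hr at 37 C, 5% CO2, then exposed to DMSO-dissolved compounds for 17 hr. Caspase-Glo 3/7 reagent was added, and luminescence was read after 30min at room temperature.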
Assay [3] is described as follows: Caspase-3/7 induction in HepG2 cells by small molecules, qHTS cell viability counter screen (AID 1346981). Further: nearly all actives have a fitted effect of over 30% in size. Further: potency means the concentration at half of the fitted maximal effect. In outline:
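In this quantitative HTS counter screen, compounds delivered in DMSO were left on unmodified HepG2 cells for 16 hr at 37 C. Viability was then determined fluorometrically with CellTiter-Fluor, in parallel with caspase-3/7 induction in the same wells.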

Assay [4] addresses Nuclear receptor subfamily 1 group I member 2 (Homo sapiens) (UniProt O75469). Put plainly: Human pregnane X receptor (PXR) small molecule agonists, qHTS assay (AID 1346982). Further: nearly all actives have a fitted effect of over 35% in size. Further: potency means the concentration at half of the fitted maximal effect. In outline: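 Reporter HepG2 cells expressing PXR-Luc are cultured in charcoal-stripped FBS (5%), treated with compounds for 24 hr at 37 C, and assayed by ONE-Glo luminescence after 30 min at room temperature.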

The target in assay [5] is Acetylcholinesterase (Homo sapiens) (UniProt P22303). As to the kind of experiment: Acetylcholinesterase (AChE) small molecule antagonists: colormetric cell-based qHTS assay (AID 1347395; calls by dose curve; further: nearly all actives have a fitted effect of over 30% in size; further: potency means the concentration at half of the fitted maximal effect). The method in brief:
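In this cell-based qHTS, attached SH-SY5Y cells were treated with test chemicals for 30 min, after which acetylthiocholine hydrolysis was followed by DTNB colour development over 90 min at 37 C.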

Assay [6] shares this target. As to the kind of experiment: Acetylcholinesterase (AChE) small molecule antagonists: enzyme-based qHTS assay (AID 1347397; calls by dose curve; further: nearly all actives have a fitted effect of over 55% in size; further: potency means the concentration at half of the fitted maximal effect). As to conditions: Potency: AChE enzyme activity inhibition. In outline:
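Tox21 library chemicals are tested in qHTS format against recombinant human AChE. The enzyme, dispensed at 50 mU/mL, sits with compound for 30 min at room temperature. A DTNB–acetylthiocholine cocktail follows, and colour is read after 10 min.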

For assay [7] the target is unchanged. As to the kind of experiment: Acetylcholinesterase (AChE) small molecule antagonists: fluorescence cell-based qHTS assay (AID 1347398; calls by dose curve; further: nearly all actives have a fitted effect of over 50% in size; further: potency means the concentration at half of the fitted maximal effect). As to conditions: Potency: AChE activity. In outline:
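Cellular AChE inhibition: SH-SY5Y cells treated with test chemical for 30 min at 37 C, then acetylthiocholine hydrolysis followed over 40 min at room temperature via thiocholine-reactive Thiolite Green fluorescence (490/520 nm).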

The target is the same in assay [8]. Put plainly: Acetylcholinesterase (AChE) small molecule antagonists: enzyme-based qHTS assay with human liver microsomes (AID 1347399; calls by dose curve; further: nearly all actives have a fitted effect of over 60% in size). As to conditions: Potency: qHTS inhibition. The method in brief:
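Recombinant human AChE (50 mU/mL in the enzyme mix) and human liver microsomes (0.25 mg/mL final) were preincubated with compound and NADPH (0.25 mg/mL final) for 30 min at 37 C. Acetylthiocholine/DTNB was then added; thiocholine was read colorimetrically after 10 min at room temperature.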

Assay [9] deals with Cytochrome P450 2D6 (Homo sapiens) (UniProt P10635). As to the kind of experiment: Cytochrome P450 Family 2 Subfamily D Member 6 (CYP2D6) small molecule antagonists: luciferase reporter qHTS assay (AID 1671196). Further: potency means the concentration at half of the fitted maximal effect; nearly all actives have a fitted effect of over 50% in size. In outline: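 Test chemicals meet CYP2D6 plus proluciferin substrate (10 min, RT); NADPH regenerating solution then drives turnover for 1 h. Detection reagent halts the reaction; luminescence measured after 20 min.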
Sequence of Cytochrome P450 2D6 (Homo sapiens) (P10635 whole entry, looked up): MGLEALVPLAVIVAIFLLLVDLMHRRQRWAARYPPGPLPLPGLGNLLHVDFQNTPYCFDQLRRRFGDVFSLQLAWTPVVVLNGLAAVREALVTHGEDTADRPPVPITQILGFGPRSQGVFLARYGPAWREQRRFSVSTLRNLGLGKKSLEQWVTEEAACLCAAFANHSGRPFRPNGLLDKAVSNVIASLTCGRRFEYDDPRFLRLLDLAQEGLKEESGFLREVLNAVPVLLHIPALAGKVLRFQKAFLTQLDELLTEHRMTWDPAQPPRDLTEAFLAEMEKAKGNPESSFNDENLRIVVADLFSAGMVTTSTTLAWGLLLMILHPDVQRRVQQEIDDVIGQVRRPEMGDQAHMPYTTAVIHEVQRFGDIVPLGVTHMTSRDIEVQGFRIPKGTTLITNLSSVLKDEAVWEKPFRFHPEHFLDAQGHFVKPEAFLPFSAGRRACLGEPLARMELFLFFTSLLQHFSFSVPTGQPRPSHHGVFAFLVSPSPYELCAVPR
(In general: Reporter assays use an easily measured gene product as a stand-in for the process of interest.)

Assay [10] deals with Cytochrome P450 2C19 (Homo sapiens) (UniProt P33261). As to the kind of experiment: Cytochrome P450 Family 2 Subfamily C Member 19 (CYP2C19) small molecule antagonists: luciferase reporter qHTS assay (AID 1671197). Further: nearly all actives have a fitted effect of over 65% in size. Further: potency means the concentration at half of the fitted maximal effect. In outline:
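Quantitative high-throughput screen of the Tox21 library using CYP2C19 with proluciferin substrate. Reaction: NADPH regeneration, 37C, 1 h, after 10 min compound preincubation at room temperature. Readout: luminescence.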

The target of assay [11] is Cytochrome P450 2C9 (Homo sapiens) (UniProt P11712). Put plainly: Cytochrome P450 Family 2 Subfamily C Member 9 (CYP2C9) small molecule antagonists: luciferase reporter qHTS assay (AID 1671198). Further: nearly all actives have a fitted effect of over 50% in size. Further: potency means the concentration at half of the fitted maximal effect. The method in brief:
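CYP2C9 activity was measured with a P450-Glo proluciferin substrate. Enzyme–substrate mix was held with compound for 10 min at room temperature, then NADPH regeneration solution was added for 1 h at 37C. Luciferin product was read as luminescence.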

Assay [12] addresses Cytochrome P450 1A2 (Homo sapiens) (UniProt P05177). Put plainly: Cytochrome P450 Family 1 Subfamily A Member 2 (CYP1A2) small molecule antagonists: luciferase reporter qHTS assay (AID 1671199). Further: nearly all actives have a fitted effect of over 50% in size. Further: potency means the concentration at half of the fitted maximal effect. In outline: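 Steps: enzyme-substrate mix dispensed; test compounds and furafylline control pinned in; 10 min room temperature; NADPH regeneration solution added, 1 h; reaction stopped with luciferin detection reagent; luminescence read after 20 min.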

In assay [13] the target is Voltage-gated inwardly rectifying potassium channel KCNH2 (Homo sapiens) (UniProt Q12809). As to the kind of experiment: Human Ether-a-go-go-Related Gene (hERG) channel small molecule antagonists: fluorescence cell-based qHTS assay (AID 1671200). Further: nearly all actives have a fitted effect of over 50% in size. Further: potency means the concentration at half of the fitted maximal effect. In outline: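 Cell line hERG-U2OS; dye FluxOR II, 1 h RT dark; Tl+ stimulus; ex 480/em 540 nm, read each second for 2 min.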
Sequence of Voltage-gated inwardly rectifying potassium channel KCNH2 (Homo sapiens) (Q12809 whole entry, looked up): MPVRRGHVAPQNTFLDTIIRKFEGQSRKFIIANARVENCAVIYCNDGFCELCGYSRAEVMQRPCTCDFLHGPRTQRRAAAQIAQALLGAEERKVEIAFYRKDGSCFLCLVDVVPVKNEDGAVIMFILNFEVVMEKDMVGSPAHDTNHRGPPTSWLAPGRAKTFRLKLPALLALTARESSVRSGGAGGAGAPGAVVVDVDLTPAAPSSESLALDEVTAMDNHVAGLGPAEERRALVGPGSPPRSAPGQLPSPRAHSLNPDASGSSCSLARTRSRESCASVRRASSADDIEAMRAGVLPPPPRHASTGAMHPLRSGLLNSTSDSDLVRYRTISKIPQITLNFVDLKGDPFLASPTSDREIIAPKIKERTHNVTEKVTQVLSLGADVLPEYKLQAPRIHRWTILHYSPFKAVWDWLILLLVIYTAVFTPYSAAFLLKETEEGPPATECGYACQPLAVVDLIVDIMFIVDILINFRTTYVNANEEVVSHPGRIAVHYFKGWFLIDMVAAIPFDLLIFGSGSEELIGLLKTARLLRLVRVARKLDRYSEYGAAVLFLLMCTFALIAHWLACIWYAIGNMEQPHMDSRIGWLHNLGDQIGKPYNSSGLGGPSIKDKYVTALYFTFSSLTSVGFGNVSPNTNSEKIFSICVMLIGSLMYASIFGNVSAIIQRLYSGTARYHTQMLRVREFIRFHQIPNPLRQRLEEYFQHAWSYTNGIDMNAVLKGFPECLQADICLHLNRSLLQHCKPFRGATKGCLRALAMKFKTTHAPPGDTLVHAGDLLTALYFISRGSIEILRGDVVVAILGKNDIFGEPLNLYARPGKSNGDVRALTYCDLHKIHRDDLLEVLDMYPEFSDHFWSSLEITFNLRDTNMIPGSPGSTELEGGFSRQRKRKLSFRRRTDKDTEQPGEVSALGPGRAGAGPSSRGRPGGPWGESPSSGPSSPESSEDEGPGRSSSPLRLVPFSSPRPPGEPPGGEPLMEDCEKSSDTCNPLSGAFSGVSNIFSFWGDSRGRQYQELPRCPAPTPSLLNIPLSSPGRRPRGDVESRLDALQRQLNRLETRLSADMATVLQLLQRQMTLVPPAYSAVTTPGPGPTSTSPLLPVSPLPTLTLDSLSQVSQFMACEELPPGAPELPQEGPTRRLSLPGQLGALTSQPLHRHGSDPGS

Assay [14] addresses Cytochrome P450 3A4 (Homo sapiens) (UniProt P08684). Put plainly: Cytochrome P450 Family 3 Subfamily A Member 4 (CYP3A4) small molecule antagonists: luciferase reporter qHTS assay (AID 1671201). Further: nearly all actives have a fitted effect of over 50% in size. Further: potency means the concentration at half of the fitted maximal effect. In outline: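 Room-temperature assay throughout: 10 min compound–enzyme/substrate preincubation, 1 h reaction after NADPH regeneration solution, 20 min detection. Luciferin formed from proluciferin substrate is quantified by luminescence.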

Assay [15] can be described thus: Caspase-3/7 induction in CHO-K1 cells by small molecules, qHTS cell viability counter screen (AID 1346979). Further: nearly all actives have a fitted effect of over 35% in size. Further: potency means the concentration at half of the fitted maximal effect. The method in brief:
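Multiplexed with Caspase-Glo 3/7 in CHO-K1 cells, this counter screen added CellTiter-Fluor after 16hr of compound exposure and recorded fluorescence 1hr later.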

Molecules are shown by their SMILES. “And” between values parts separate entries of the source, which are not always exact repeats. Equal values may be shown once. Results filed as inconclusive are left out. Where a structure was tested more than once in an assay, its records may differ in their call. The source made the active and inactive calls. Unless noted, the call rests on the fitted dose curve; in most records, active means well fitted curve in the direction sought with a large enough effect in the repeat runs; inconclusive means weak or mixed curves; inactive means no such curve, though single readings can be large; an effect the other way counts as inactive or inconclusive.

Sequence of Cytochrome P450 3A4 (Homo sapiens) (P08684 whole entry, looked up): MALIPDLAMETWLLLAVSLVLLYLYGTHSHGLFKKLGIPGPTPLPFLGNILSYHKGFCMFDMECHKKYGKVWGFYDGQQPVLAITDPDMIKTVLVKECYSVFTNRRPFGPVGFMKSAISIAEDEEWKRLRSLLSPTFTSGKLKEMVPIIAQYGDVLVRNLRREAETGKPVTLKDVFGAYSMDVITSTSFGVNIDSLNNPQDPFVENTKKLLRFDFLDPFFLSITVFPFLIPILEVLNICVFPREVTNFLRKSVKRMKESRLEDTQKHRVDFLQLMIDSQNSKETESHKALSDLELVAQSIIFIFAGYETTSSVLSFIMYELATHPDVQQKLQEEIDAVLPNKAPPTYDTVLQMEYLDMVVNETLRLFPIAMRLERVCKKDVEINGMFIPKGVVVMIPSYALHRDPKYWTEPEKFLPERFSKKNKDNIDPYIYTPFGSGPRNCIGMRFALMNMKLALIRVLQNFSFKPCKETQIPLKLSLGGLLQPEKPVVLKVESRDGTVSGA
Sequence of Cytochrome P450 2C9 (Homo sapiens) (P11712 whole entry, looked up): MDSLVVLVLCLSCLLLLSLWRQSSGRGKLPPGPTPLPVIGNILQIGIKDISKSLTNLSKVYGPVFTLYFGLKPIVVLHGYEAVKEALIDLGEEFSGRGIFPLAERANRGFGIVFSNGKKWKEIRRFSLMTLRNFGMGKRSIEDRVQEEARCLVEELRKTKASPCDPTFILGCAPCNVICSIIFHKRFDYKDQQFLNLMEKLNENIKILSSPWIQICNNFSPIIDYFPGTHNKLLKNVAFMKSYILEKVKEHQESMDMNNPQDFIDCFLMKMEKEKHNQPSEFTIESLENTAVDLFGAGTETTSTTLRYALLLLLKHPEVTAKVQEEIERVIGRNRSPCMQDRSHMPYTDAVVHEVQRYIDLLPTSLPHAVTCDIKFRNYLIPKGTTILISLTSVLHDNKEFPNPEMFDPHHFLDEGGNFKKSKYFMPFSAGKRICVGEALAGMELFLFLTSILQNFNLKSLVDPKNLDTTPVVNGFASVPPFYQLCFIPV
Sequence of Acetylcholinesterase (Homo sapiens) (P22303 whole entry, looked up): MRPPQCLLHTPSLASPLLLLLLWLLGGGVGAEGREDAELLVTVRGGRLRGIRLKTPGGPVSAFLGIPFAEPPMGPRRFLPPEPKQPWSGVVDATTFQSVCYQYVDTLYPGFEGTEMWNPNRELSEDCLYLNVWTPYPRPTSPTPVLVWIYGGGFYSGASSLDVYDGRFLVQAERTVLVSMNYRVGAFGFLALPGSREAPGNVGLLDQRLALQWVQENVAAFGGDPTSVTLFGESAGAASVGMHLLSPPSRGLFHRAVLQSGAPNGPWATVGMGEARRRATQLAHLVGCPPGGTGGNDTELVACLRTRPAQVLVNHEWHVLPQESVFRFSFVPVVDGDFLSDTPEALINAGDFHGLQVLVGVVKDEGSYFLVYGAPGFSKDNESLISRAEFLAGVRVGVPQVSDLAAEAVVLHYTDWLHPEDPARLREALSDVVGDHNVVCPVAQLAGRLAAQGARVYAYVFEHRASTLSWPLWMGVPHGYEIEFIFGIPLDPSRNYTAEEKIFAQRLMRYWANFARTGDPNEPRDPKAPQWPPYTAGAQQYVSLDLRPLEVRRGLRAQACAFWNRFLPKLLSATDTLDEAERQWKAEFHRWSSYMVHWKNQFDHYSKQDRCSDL
Sequence of Cytochrome P450 2C19 (Homo sapiens) (P33261 whole entry, looked up): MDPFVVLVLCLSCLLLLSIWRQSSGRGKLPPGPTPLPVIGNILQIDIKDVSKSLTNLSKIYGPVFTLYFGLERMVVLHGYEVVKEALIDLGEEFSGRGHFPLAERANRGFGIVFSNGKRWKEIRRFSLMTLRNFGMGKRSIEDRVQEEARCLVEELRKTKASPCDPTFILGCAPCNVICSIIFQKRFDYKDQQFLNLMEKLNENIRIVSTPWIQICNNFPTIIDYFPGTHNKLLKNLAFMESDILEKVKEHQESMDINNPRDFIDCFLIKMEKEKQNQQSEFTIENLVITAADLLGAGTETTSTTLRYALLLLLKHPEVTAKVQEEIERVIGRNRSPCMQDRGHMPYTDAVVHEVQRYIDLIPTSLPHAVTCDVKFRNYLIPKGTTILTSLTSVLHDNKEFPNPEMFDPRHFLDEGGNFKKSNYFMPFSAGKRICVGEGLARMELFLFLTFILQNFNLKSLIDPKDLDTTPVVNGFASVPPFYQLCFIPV
Sequence of Cytochrome P450 1A2 (Homo sapiens) (P05177 whole entry, looked up): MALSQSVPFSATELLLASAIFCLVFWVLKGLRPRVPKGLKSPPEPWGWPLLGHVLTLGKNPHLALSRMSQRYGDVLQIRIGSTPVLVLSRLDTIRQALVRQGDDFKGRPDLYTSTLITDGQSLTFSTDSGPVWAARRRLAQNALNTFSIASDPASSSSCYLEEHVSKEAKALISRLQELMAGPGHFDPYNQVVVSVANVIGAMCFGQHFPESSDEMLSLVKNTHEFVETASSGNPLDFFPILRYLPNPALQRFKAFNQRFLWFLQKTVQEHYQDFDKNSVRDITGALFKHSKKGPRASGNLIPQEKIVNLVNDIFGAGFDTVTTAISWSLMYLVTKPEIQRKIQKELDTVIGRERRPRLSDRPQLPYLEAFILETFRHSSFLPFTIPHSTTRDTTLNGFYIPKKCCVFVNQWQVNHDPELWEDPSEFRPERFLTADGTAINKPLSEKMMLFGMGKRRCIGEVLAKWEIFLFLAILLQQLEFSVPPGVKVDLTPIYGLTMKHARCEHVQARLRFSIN
Sequence of Nuclear receptor subfamily 1 group I member 2 (Homo sapiens) (O75469 whole entry, looked up): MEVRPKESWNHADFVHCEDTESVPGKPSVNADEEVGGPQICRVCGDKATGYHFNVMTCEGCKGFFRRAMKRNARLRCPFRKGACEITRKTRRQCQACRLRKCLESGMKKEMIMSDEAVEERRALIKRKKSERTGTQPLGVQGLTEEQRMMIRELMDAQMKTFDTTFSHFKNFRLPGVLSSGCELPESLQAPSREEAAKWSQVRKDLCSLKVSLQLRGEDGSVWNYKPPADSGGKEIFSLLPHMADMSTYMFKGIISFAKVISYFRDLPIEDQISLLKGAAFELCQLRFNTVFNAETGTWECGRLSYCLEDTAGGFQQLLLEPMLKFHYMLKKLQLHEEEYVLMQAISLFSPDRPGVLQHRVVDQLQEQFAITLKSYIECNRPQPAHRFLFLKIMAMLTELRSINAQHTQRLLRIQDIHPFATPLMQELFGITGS

Take `C#CCC1=C(C)C(OC(=O)C2C(C=C(C)C)C2(C)C)CC1=O` (stereo unspecified): the Potency entry in [1], in assay [2], in assay [3], in assay [5], in assay [6] and in [7] was “inactive” each time. Besides, in assay [8], the Potency entry is “inactive”. In addition, the Potency in [4] is 10.8 µM (active); in assay [9] it was 39.7 µM (active); in assay [10] it was 4.99 µM (active); in assay [11] it was 12.5 µM (active); in [12] it was 25 µM (active); in assay [13], 43.4 µM (active). The Potency in [14] is 8.88 µM (active).
On to `COc1ccc2[nH]cc(CCN(C(C)C)C(C)C)c2c1`, for which the Potency entry in assay [1], in [15], in assay [3], in assay [4], in assay [10] and in [11] was “inactive” in each case. For the same compound, in assay [14], the Potency result was “inactive”. The Potency in [9] was 4.09 µM (active); in assay [12], 40.9 µM (active); in assay [13] it was 28.2 µM (active).
In the case of `CCN(CC)CCc1c[nH]c2ccccc12`, the Potency entry in assay [1], in [15], in assay [3], in [4], in assay [6] and in assay [7] was “inactive” each time. Further, the Potency entry in assay [8], in assay [10], in assay [11] and in [13] was “inactive” in each case. For the same compound, the Potency in assay [9] was 5.26 µM (active); in [12] it was 52.6 µM (active).
For the compound `CCCCCCCCCCCCCCn1cc[n+](C)c1`, the Potency was 43.4 µM (active) and inactive in [1]; 4.34 µM (active) and 8.54 µM (active) and 61.1 µM (active) in [15]; 61.3 µM (active) and 67.8 µM (active) and 54.4 µM (active) in assay [3]; 3.86 µM (active) and 4.28 µM (active) and 21.7 µM (active) in assay [4]; 63.4 µM (active) and 70.2 µM (active) and inactive in assay [5]; 50.4 µM (active) and 70.2 µM (active) and inactive in assay [6]. The Potency in [7] is 20.1 µM (active) and 31.4 µM (active) and inactive; in [9], 1.13 µM (active) and 1.25 µM (active); in assay [10] it was 40 µM (active) and 78.8 µM (active); in assay [11], 11.3 µM (active); in [12], 40 µM (active) and 62.6 µM (active); in [14] it was 40 µM (active). Besides, in assay [8], the Potency result was “inactive”.
In the case of `CCCCCCCc1ccc(O)cc1`, the Potency entry in [2], in assay [5], in [6], in assay [7], in assay [8] and in assay [14] was “inactive” in each case. Also, the Potency in assay [4] is 61.1 µM (active); in assay [10] it was 20 µM (active); in assay [11], 35.6 µM (active); in assay [12], 35.6 µM (active).
In the case of `Oc1ccc([C@H]2CNCc3c2ccc(O)c3O)cc1O`, the Potency result in [1], in [4], in assay [6], in assay [8], in assay [12] and in assay [13] was “inactive” each time. In assay [14], the Potency result is “inactive”. The Potency in [15] was 29.8 µM (active); in [7], 30.9 µM (active); in assay [9], 34.7 µM (active); in [10], 38.9 µM (active); in [11] it was 13.8 µM (active).

Source of the values: PubChem BioAssay (Tox21).
